Source: PubChem BioAssay AID651692 (Broad Institute, 2012)
Measured potencies and affinities stand elsewhere. Calls of active or inactive are those of the source.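 The calls were made as follows: active = fitted half-maximal concentration for loss of cell signal no higher than twice the top valid tested concentration; inconclusive = flat curve at 30 to 70% inhibition, or poor fit; inactive = flat within 30%, signal rise, or potency above limit.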

Assay: MDA-MB-231 cell growth inhibition, dose response, cytotoxicity control for RAD54 inhibitor project, CellTiter-Glo luminescence, cherry-pick (AID 651692);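 also: more negative values mean stronger loss of viable cell signal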

Compound	outcome
CN(C)CCCN(C(=O)c1ccc([N+](=O)[O-])o1)c1nc2cc3c(cc2s1)OCO3	inactive
CCN1CCN(c2nc(N)c([N+](=O)[O-])c(Nc3cccc(C)c3)n2)CC1	inactive
CCOC(=O)c1cc(-c2ccncc2)nc2c1c(C)nn2-c1ccccn1	inactive
CN(C)CCNC(=O)c1cccc(-c2cnc3c(NC=O)cc(-c4cccc(F)c4)cn23)c1	inactive
Cc1c(Cl)ccc(S(=O)(=O)NCCCn2ccnc2)c1Cl	inactive
COc1cccc(-c2cc(NC=O)c3ncc(-c4cccc(C(=O)NCCN(C)C)c4)n3c2)c1	inactive
Cc1cccc(-c2nc(NCCCN(C)C)c3ccccc3n2)c1	inactive
Cc1cccc2cc3c(N)c(C#N)sc3nc12	inactive
CN1CCN(c2nc(-c3ccncc3)nc3ccccc23)CC1	inactive
CCN(CC)CCn1c2ccccc2c2nc3ccc([N+](=O)[O-])cc3cc21	inactive
CN(C)CCOc1nc(-c2ccccc2)nc2c1oc1ccccc12	inactive
CCN(CC)CC(=O)Nc1cccc2c1C(=O)c1ccccc1C2=O	inactive
CCOC(=O)c1cnc2ccc(OCC)cc2c1NCCCN1CCOCC1	inactive
CCOC(=O)c1cnc2ccc(OC)cc2c1Nc1ccc(N2CCN(C)CC2)cc1	inactive
CCN(CC)CCn1c2ccccc2c2nc3ccccc3nc21	inactive
Cc1cccn2c(=O)c3cc(C(=O)NCc4ccccc4)c(=N)n(CCCN4CCOCC4)c3nc12	inactive
O=C1C(c2ccc(F)cc2)N(C2CCCCC2)C(=O)CN1C1CCCC1 (centres undefined)	inactive
COC(=O)c1c(NC(=O)c2ccco2)sc2c1CCN(C(C)C)C2	inactive
CC(C)N1CCc2c(sc(NC(=O)c3ccc(C(=O)c4ccccc4)cc3)c2C(N)=O)C1	inactive
CCN(CC)CCNC(=O)c1cc2c(=O)n(C)c3ccccc3c2s1	inactive

Compound	outcome
COc1ccc(Nc2c3c(nc4ccc(C)cc24)CCC3)cc1	inactive
CN1CCN(c2nc(-c3cccs3)nc3ccccc23)CC1	inactive
CCn1c(=O)c2cc(C(=O)NCCN(C)C)sc2c2ccccc21	inactive
CCOC(=O)c1cnc2c(C)cc(Cl)cc2c1NCCCN1CCOCC1	inactive
Cc1nc2ccccc2c2oc(C(=O)NCCN3CCN(C)CC3)cc12	inactive
CN1CCCC1CCNc1ccc2c(=O)c3ccccc3oc2c1 (centres undefined)	inactive
Cc1cc(C)c2c(N)c3ccccc3nc2n1	inactive
Cc1nc2ccccc2c2oc(C(=O)N3CCC(N4CCCCC4)CC3)cc12	inactive
CCN(CC)CCN1CCN(c2cncc(-c3cccc(N)c3)n2)CC1	inactive
Cc1ccc2nc3c(c(Nc4ccc5c(c4)OCCO5)c2c1)CCC3	inactive
COc1ccc2nc(C)cc(Nc3ccc(C)cc3)c2c1	inactive
CCOC(=O)c1cnc2c(ccc3ccccc32)c1NCCN(C)C	inactive
OCCN1CCN(c2ncnc3sc(-c4ccccc4)cc23)CC1	inactive
Cc1ccc2nc(Cl)c3cc(C(=O)NCCCN4CCCC4)sc3c2c1	inactive
O=C(COc1ccc2c(c1)oc(=O)c1ccccc12)NCCCN1CCOCC1	inactive
CC(=O)Nc1cc(-c2cccc(C(=O)NCCN(C)C)c2)cn2c(-c3ccc(S(C)(=O)=O)cc3)cnc12	inactive
Cc1ccc(-c2nc(NCCCN(C)C)c3ccccc3n2)cc1	inactive
COc1ccc(OC)c(Nc2nc(NCCO)c3ccccc3n2)c1	inactive
OCCNc1nc(Nc2ccc(O)cc2)nc2ccccc12	inactive
